Source: PubChem BioAssay
GLP-1R inv ag = GLP-1 receptor (human) inverse agonism. P43220. HEK293 GLP-1R CRE-luciferase, luminescence, 24 h; GLP-1R form is constitutively active. Potency, µM (series often up to 38.3 µM), inactives show at the top dose activity change, negative = inhibition, hits mostly inhibitors. hit rate 1.6% among 410,000. AID 624417; further: potency means the concentration at half of the fitted maximal effect; on the % scale 0 is the no-effect control and ±100 the full control effect; nearly all actives have a fitted effect of over 55% in size
Target sequence (P43220 whole entry, looked up): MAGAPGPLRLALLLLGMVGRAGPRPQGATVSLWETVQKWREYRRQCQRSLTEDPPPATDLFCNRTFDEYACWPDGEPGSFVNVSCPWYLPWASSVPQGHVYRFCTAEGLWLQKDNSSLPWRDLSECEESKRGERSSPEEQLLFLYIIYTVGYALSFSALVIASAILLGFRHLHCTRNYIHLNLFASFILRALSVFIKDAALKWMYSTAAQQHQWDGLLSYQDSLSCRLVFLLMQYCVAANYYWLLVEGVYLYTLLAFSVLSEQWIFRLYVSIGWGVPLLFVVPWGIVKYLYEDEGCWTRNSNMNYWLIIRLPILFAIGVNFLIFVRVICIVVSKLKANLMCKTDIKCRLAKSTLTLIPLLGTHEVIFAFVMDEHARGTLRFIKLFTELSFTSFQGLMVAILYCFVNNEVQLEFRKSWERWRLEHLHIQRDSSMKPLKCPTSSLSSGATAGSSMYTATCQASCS
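Constitutively active GLP-1R drives a cAMP-responsive luciferase in stably transfected HEK293 cells; test compounds are added after overnight (12 h) attachment and left 24 hr, and signal loss in luminescence marks inhibition.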
LDHA block = LDHA (human) enzyme inhibition. hit rate 0.15% among 480,000. purified LDHA, NADH/diaphorase-resazurin fluorescence; stronger effect = lower value. activity change, % (values are at about 110 or 230 µM). P00338; in the data active means activity change below about -30%; inconclusive means mostly about -25% to -30%;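 further: plate controls were DMSO wells for no effect and wells without enzyme for full effect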
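Human LDH5 (2 nM) was incubated with 0.06 mM NADH and 0.2 mM pyruvate for 5 min at room temperature in Tris pH 7.4. Remaining NADH was coupled through diaphorase/resazurin, and resorufin fluorescence was read at 0 and 20 min.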
p53 reactivator = re-activators of mutant p53 | H1299 p53-A138V BP100-luciferase reporter, luminescence, 24 h | Potency, µM (highest dose often 92.2 µM), for the others: top-dose activity change, positive = activation, usual class: activators | hit rate 0.063% among 320,000 | AID 504706; further: potency means the concentration at half of the fitted maximal effect; % of control where 0% means no effect; nearly all actives have a fitted effect of over 45% in size
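p53-null H1299 cells stably carrying temperature-sensitive p53-A138V and a BP100-luciferase reporter were pinned with compounds (4-point, 1:5 series) and held 24 hrs at 37 deg C. Luminescence was read 10 min after detection reagent.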
HEK293 tox = cytotoxicity counter-screen for GLP-1 receptor inverse agonists; HEK293 cAMP-luciferase reporter cells, luminescence, 24 h; Potency, µM (highest dose often 38.3 µM), without a hit: at the highest dose activity change, negative = inhibition, actives largely listed as inhibitors; hit rate 0.13% among 410,000; AID 624418;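 further: loss of luciferase light is scored as toxicity; potency means the concentration at half of the fitted maximal effect; on the % scale 0 is the no-effect control and ±100 the full control effect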
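Quantitative HTS format, 1536 wells, 200 cells/uL seeded. Compounds: 23 nL, 24 h, 37 °C. Detection: luciferase reagent, luminescence at 12 min RT; decreased signal taken as cytotoxic.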
GLP1R ag = activates the human GLP-1 receptor | HEK293 GLP-1R CRE-luciferase, luminescence, 4-6 h; cells express a hypersensitive GLP-1R form | P43220 | hit rate 0.007% among 380,000 | Potency, µM (top dose mostly 45.6 µM), inactives show at the top dose activation, hits mostly activators; further: potency means the concentration at half of the fitted maximal effect; % of control where 0% means no effect
ClpP mod = qHTS Assay for Activators of ClpP. ATP-dependent Clp protease proteolytic subunit (Bacillus subtilis (strain 168)), P80244. purified B. subtilis ClpP, FRET peptide cleavage, 20 min. Potency, µM (titrated, usually from 57.5 µM), for the others: top-dose activity change, negative = active. hit rate 1.9% among 340,000. AID 651965, 2013; active means well fitted falling curve with a large enough effect; inconclusive means small, poorly fitted or top-dose-only effect; inactive means no such curve, though single readings can be large or run the other way; further: potency means the concentration at half of the fitted maximal effect; the source files actives as falling curves though it sought activators and does not explain the sign; nearly all actives have a fitted effect of over 65% in size
Target sequence (P80244 whole entry, looked up): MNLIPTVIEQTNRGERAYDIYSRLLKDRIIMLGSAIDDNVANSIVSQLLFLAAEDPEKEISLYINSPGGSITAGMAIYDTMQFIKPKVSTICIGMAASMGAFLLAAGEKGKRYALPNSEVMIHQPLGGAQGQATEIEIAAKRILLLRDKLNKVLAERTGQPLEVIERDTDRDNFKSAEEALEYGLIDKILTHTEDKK
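Purified B. subtilis ClpP, 10 microg/mL final in Tris/HCl pH8 with KCl, BSA, glycerol and Tween-20, cleaved an Abz/nitrotyrosine-quenched decapeptide. Fluorescence (ex 320, em 430) was read at 0 and 20 min at room temperature. Delta was normalized to 5.8 microM ADEP and DMSO/no-enzyme controls.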
An asterisk follows results filed as active. Shown are actives, neighbours in structure and some others; about 2.9% of the full set was active somewhere. Unless noted, the call rests on the fitted dose curve; in most records, active means well fitted curve in the direction sought with a large enough effect; inconclusive means small, poorly fitted or top-dose-only effect, or another doubt; inactive means no such curve, though single readings can be large; an effect the other way counts as inactive or inconclusive.

Screening CCCSc1nsc(NC(=O)C(c2ccccc2)c2ccccc2)n1 returned GLP-1R inv ag 3.2µM*, LDHA block -1, p53 reactivator -9%, HEK293 tox inconclusive, GLP1R ag -11% and ClpP mod -1%.
For CCOC(=O)c1c(C)[nH]c(C)c1S(=O)(=O)N1CCC(C(=O)NCc2ccc(C)cc2)CC1 the results were GLP-1R inv ag 8%, LDHA block -5, HEK293 tox -14% and ClpP mod 0%.
For CCOC(=O)c1nnc2cc(C)nn2c1C the results were GLP-1R inv ag 2%, LDHA block -4, p53 reactivator 2%, HEK293 tox 7%, GLP1R ag -4% and ClpP mod -2%.
CCOC(=O)N1CCN(C(=O)CSc2cc(C)nc3c(-c4ccccc4OC)c(C)nn23)CC1 was read as GLP-1R inv ag 13µM*, LDHA block 5, p53 reactivator inconclusive, HEK293 tox inconclusive, GLP1R ag 6% and ClpP mod 1%.
Screening CCOC(=O)c1ccc(NC(=S)N(CCCN(CC)CC)Cc2ccco2)cc1 returned GLP-1R inv ag inconclusive, LDHA block -6, p53 reactivator 7%, HEK293 tox 3%, GLP1R ag 11% and ClpP mod -3%.
`O=c1cnn([C@@H]2O[C@H](CO)[C@@H](O)[C@H]2O)c(=O)[nH]1` gave GLP-1R inv ag 1µM*, LDHA block -5, p53 reactivator 5%, HEK293 tox 4%, GLP1R ag -6% and ClpP mod -3%.
For O=C(Cc1cccc2ccccc12)Nc1ccc(OC(F)F)c(Cl)c1 the results were GLP-1R inv ag inconclusive, LDHA block -4, p53 reactivator -3%, HEK293 tox 0%, GLP1R ag -8% and ClpP mod -1%.
For O=C(COC(=O)c1cc2ccccc2oc1=O)c1cccc([N+](=O)[O-])c1 the results were GLP-1R inv ag -2%, LDHA block 6, p53 reactivator -2%, HEK293 tox -15%, GLP1R ag -1% and ClpP mod 32µM*.
`CCOc1ccc(NC(=O)CN(C)C(=O)c2cc(-c3ccc(OC)cc3)nc3ccccc23)cc1OCC` gave GLP-1R inv ag inconclusive, LDHA block 0, p53 reactivator -11%, HEK293 tox -1%, GLP1R ag 15% and ClpP mod 32µM*.
COc1ccc(/C=C/C(=O)NCc2ccccn2)cc1OC was read as GLP-1R inv ag 45%, LDHA block -5, p53 reactivator -3%, HEK293 tox 9% and GLP1R ag 16%.
`CCOC(=O)Cc1c(C)nc2c(-c3ccccc3)c[nH]n2c1=O` gave GLP-1R inv ag 11%, LDHA block 0, p53 reactivator -12%, HEK293 tox -1%, GLP1R ag -10% and ClpP mod 16µM*.
`COc1ccc(OC)c(S(=O)(=O)N2CCN(c3ncccn3)CC2)c1` gave GLP-1R inv ag 3%, LDHA block -6, p53 reactivator -7%, HEK293 tox 3%, GLP1R ag -3% and ClpP mod -11%.
For Cc1cc(Br)ccc1NC(=O)c1ccc2c(Cl)c3c(nc2c1)CCCC3 the results were LDHA block -3.
Screening CCn1nc(C)c2c(-c3ccccc3)cc(=O)n(C(C)C(=O)Nc3cccc(F)c3)c21 (configuration not stated) returned GLP-1R inv ag 7.9µM*, LDHA block 3, HEK293 tox 0% and ClpP mod 4%.
`NC(N)=N/N=C/c1ccc(OS(=O)(=O)c2ccccc2)cc1` gave GLP-1R inv ag 6.3µM*, LDHA block -4, p53 reactivator 13%, HEK293 tox inconclusive, GLP1R ag -5% and ClpP mod -2%.
Screening CC(Sc1ccc(S(=O)(=O)N2CCOCC2)cc1[N+](=O)[O-])C(=O)O (configuration not stated) returned GLP-1R inv ag 9%, LDHA block -2, p53 reactivator -3%, HEK293 tox -20%, GLP1R ag 7% and ClpP mod 3%.
Screening O=C1/C(=C/c2ccc(O)cc2)SC(=S)N1Cc1cccnc1 returned GLP-1R inv ag -1%, LDHA block -9, p53 reactivator -2%, HEK293 tox -6% and GLP1R ag 2%.
For O=C(Nc1ccc(Cl)cc1)NC1CCCCC1 the results were GLP-1R inv ag -2%, LDHA block -3, p53 reactivator 13%, HEK293 tox 3%, GLP1R ag 4% and ClpP mod 1%.
Cc1ccc(S(=O)(=O)N(CC(=O)N/N=C/c2cccc(C)c2)c2cccc3cccnc23)cc1 was read as GLP-1R inv ag 5%, LDHA block -4, HEK293 tox -5%, GLP1R ag -3% and ClpP mod 25µM*.
For COc1cc(OC)cc(-c2cc3ccccc3c(=O)o2)c1 the results were GLP-1R inv ag 38%, LDHA block -1, p53 reactivator 12%, HEK293 tox -11%, GLP1R ag 26% and ClpP mod 28µM*.
Screening C=C(C)COc1ccc(-c2[nH]ncc2Oc2cccc(OC)c2)c(O)c1 returned GLP-1R inv ag 10µM*, LDHA block -5, p53 reactivator -17%, HEK293 tox inconclusive, GLP1R ag -11% and ClpP mod -6%.
For Cc1ccccc1CCNC(=O)c1ccc2c(c1)nc1n2CCOC1 the results were GLP-1R inv ag inconclusive, LDHA block 0, HEK293 tox -10% and ClpP mod 1%.
c1cc[n+](CCCC[n+]2ccccc2)cc1 was read as GLP-1R inv ag 3%, LDHA block 0, p53 reactivator inconclusive, HEK293 tox 1%, GLP1R ag 3% and ClpP mod -1%.
CCN(CC)S(=O)(=O)c1ccc(N2CCN(c3ccccc3OC)CC2)c(N)c1 was read as GLP-1R inv ag 10µM*, LDHA block 3, p53 reactivator 15%, HEK293 tox -1% and GLP1R ag 4%.
`Cc1cc(C)c2cc(CN(CCO)Cc3nnnn3Cc3ccc(F)cc3)c(=O)[nH]c2c1` gave GLP-1R inv ag -19%, LDHA block -3, p53 reactivator -15%, HEK293 tox 20%, GLP1R ag 7% and ClpP mod 20µM*.
